Shown are actives, neighbours in structure and some others; about 1.5% of the full set was active somewhere.
GALR2 ag = GALR2 receptor agonists, primary screen, cell-based | Galanin receptor type 2 (Homo sapiens), O43603 | 0.48% of 140,000 active | AID 803, 2007 | activation, % (no concentration beside the values) | GALR2-expressing cells, agonist activation read-out; in the data active = activation above about 5%, passing the limit was not always enough
Mac1 fbg enh = enhancers of CD11b/CD18 adhesion to fibrinogen, primary screen, K562 cells, luminescence | ATPlite luminescence | activation, % at 10 µM | AID 1499, 2009 | 0.07% of 93,000 active;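 active = 10 µM primary screen giving 50% or more activity, confirmed by 40% or more on retest at that dose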
CD11b adhes inh = inhibitors of CD11b/CD18 adhesion to fibrinogen, primary screen, K562 cells, luminescence. Integrin beta-2 (Homo sapiens) + Integrin alpha-M (Homo sapiens), P05107+P11215. ATPlite luminescence; Mn2+ added to activate the integrin. inhibition, % at 10 µM. 0.54% of 93,000 active;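 active = primary inhibition of 50% or more at 10 µM, then 40% or more on retest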
S1P2 agonist = S1P2 receptor agonists, primary screen, cell-based | Sphingosine 1-phosphate receptor 2 (Homo sapiens), O95136 | S1P2-expressing cell line, agonist reporter read-out | activation, % at 4.5 µM | 0.46% of 97,000 active | AID 729, 2007; in the data active = activation above about 16%
Target sequence (O95136 whole entry, looked up): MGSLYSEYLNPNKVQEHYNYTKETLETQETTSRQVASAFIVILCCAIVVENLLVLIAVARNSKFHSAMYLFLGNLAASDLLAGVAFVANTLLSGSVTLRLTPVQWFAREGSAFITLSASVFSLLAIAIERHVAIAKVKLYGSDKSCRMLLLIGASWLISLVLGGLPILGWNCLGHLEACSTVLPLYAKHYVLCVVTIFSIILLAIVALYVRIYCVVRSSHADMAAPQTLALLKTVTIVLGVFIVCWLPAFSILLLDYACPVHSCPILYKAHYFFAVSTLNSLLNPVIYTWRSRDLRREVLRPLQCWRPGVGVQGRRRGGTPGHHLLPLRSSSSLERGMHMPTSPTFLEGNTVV
GALR2 blocker = GALR2 antagonists in receptor-expressing cells, primary screen. Galanin receptor type 2 (Homo sapiens), O43603. antagonist mode. inhibition, % at 4 µM. 0.39% of 140,000 active; in the data active = inhibition above about 27%;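 note: cells stimulated with galanin 1-16 at roughly its EC80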
S1P2 antag = human S1P2 receptor antagonists, primary screen, cell-based; cell-based S1P2 antagonist assay, inhibition at 5 uM; inhibition, % at 5 µM; Sphingosine 1-phosphate receptor 2 (Homo sapiens), O95136; 0.21% of 97,000 active; AID 736, 2007; in the data active = inhibition above about 45%;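 note: CRE beta-lactamase reporter cells expressing human S1P2 stimulated with S1P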
GALR2 ag confirm = GALR2 agonists, retest of hits, confirmation, cell-based | GALR2-expressing cells, agonist activation | activation, % at 5.6 µM | shares compounds with GALR2 ag | 10% of 460 active; in the data active = activation above about 8.4%
BLA act counter = activators of NFAT-driven beta-lactamase reporter, confirmation, counter-screen for GALR2 agonist project, CHO NFAT-bla cells, FRET readout. shares compounds with GALR2 ag. beta-lactamase FRET activation. activation, % at 5.6 µM. 10% of 460 active;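 active = activation above the screen-wide mean activation plus 3 SD, cut at about 8% in these data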
Each line names hits and unclear results; the compound was inactive in the other large screens (follow-up assays come after a bar, where shown).

Cc1nc(SCC(=O)Nc2ccccc2)c2oc3ccccc3c2n1	S1P2 agonist 17
O=C(COc1ccc(Cl)cc1)NNC(=O)C(=O)N1CCCCC1	GALR2 ag 29 (no result: Mac1 fbg enh, CD11b adhes inh) | GALR2 ag confirm inactive | BLA act counter inactive
FC(F)(F)c1nc(-c2ccncc2)ncc1-c1nnnn1-c1ccccc1	none
CCOC(=O)/C=c1\s/c(=C\c2ccc(C(F)(F)F)cc2)c(=O)n1CC(=O)NCc1ccco1	none (no result: S1P2 agonist, S1P2 antag)
COc1ccc(C(=O)NNC(=O)CSc2nnc(COc3ccccc3OC)n2C)cc1	none (no result: Mac1 fbg enh, CD11b adhes inh, S1P2 agonist, S1P2 antag)
O=C1c2ccccc2C(=O)c2c1cccc2N1CCOCC1	S1P2 agonist 22
COC(=O)C1=C(C)N(C)C(C)=C(C(=O)OC)C1c1ccsc1	none
O=C1CSC(=Nc2cc(Cl)ccc2Cl)N1	GALR2 ag 27 | GALR2 ag confirm inactive | BLA act counter inactive
Cc1ccc(-n2nnnc2-c2cnc(-c3cccnc3)nc2C(F)(F)F)cc1	none
N=c1oc2cc(O)ccc2cc1C(=O)Nc1nc2ccccc2s1	GALR2 ag 25 (no result: Mac1 fbg enh, CD11b adhes inh, S1P2 agonist, S1P2 antag) | GALR2 ag confirm 36 | BLA act counter 94
CCOC(=O)c1cc2c(=O)n3ccccc3nc2n(Cc2ccccc2)c1=N	none
CCN(c1ccccc1)S(=O)(=O)c1ccc(C(=O)Oc2ccc(C(C)=O)cc2)cc1	none (no result: Mac1 fbg enh, CD11b adhes inh, S1P2 agonist, S1P2 antag)
COc1ccc(NC(=O)C2=C(C)C(=O)OC23CCC(C)CC3)cc1Cl (stereo unspecified)	GALR2 ag 84 | GALR2 ag confirm inactive | BLA act counter inactive
Cn1cc(C(=O)N2CCc3ccccc32)cn1	none (no result: Mac1 fbg enh, CD11b adhes inh, S1P2 agonist, S1P2 antag)
Cc1ccccc1Cn1nc(C)c(NC(=O)c2cc3nc(-c4ccco4)cc(C(F)(F)F)n3n2)c1C	none
COCCn1c(-c2ccc(Cl)cc2)cnc1SCC(=O)NCCc1ccc(OC)c(OC)c1	CD11b adhes inh 53 (no result: S1P2 agonist, S1P2 antag)
Cc1ccc2c(c1)[nH]c1c(N3CCN(Cc4ccccc4)CC3)ncnc12	S1P2 antag 70
N#Cc1c(-c2ccco2)nc(SCc2ccc(F)cc2)[nH]c1=O	none
COc1cccc2[nH]c3c(N4CCN(Cc5ccc6c(c5)OCO6)CC4)ncnc3c12	none
CCOC(=O)c1[nH]c2ccc(Cl)cc2c1NC(=O)/C=C/c1ccc2c(c1)OCO2	GALR2 ag 14 (no result: S1P2 agonist, S1P2 antag) | GALR2 ag confirm 8.5 | BLA act counter inactive
COCCNC(=O)/C=C/c1c(Cl)cccc1Cl	none (no result: Mac1 fbg enh, CD11b adhes inh, S1P2 agonist, S1P2 antag)
CC(C)NC(=S)NNC(=O)C12CC3CC(CC(C3)C1)C2	GALR2 ag 12 | GALR2 ag confirm inactive | BLA act counter inactive
CC1CN(Cc2cc(=O)[nH]c(C(C)C)n2)CC(C)O1 (stereo unspecified)	GALR2 ag 46 | GALR2 ag confirm inactive | BLA act counter inactive
CCC(CC)C(=O)NCCc1ccc(S(N)(=O)=O)cc1	none | GALR2 ag confirm inactive | BLA act counter inactive
CCCS(=O)(=O)c1snnc1C	GALR2 ag 14 | GALR2 ag confirm inactive | BLA act counter inactive
Cc1cccc(N2CCN(C(=O)c3ccncc3)CC2)c1C	none
CSc1ccccc1C(=O)Nc1ccc2c(c1)OCCO2	none
